Data published in the supplement of paper PMC13380429.

Test system: Vero E6 infected with SARS-CoV-2
Assay: inhibition of SARS-CoV-2 cytopathic effect; higher = more antiviral protection, active = above 15
Details: 48 h

Measured: inhibition of SARS-CoV-2 cytopathic effect

CC(=O)N[C@H]1[C@@H](O)[C@H](O)[C@@H](CO)O[C@@H]1O [N-acetylmannosamine]
inactive: 1 nM 0.48% | 8.33 nM -0.18% | 100 nM -0.61% | 833.33 nM -1.2% | 10000 nM 1.32%

O=C(O)c1ccc(O)c2ncccc12
inactive: 1 nM 0.11% | 8.33 nM 1.32% | 100 nM 1.3% | 833.33 nM 3.02% | 10000 nM 1.28%

OC[C@H]1O[C@@H](Oc2ccc(O)cc2)[C@H](O)[C@@H](O)[C@@H]1O [arbutin]
inactive: 1 nM -0.81% | 8.33 nM 0.67% | 100 nM 0.6% | 833.33 nM -2.34% | 10000 nM 0.83%

CC(C)CC(N)=O [isovaleramide]
inactive: 1 nM 1.36% | 8.33 nM -1.79% | 100 nM 1.18% | 833.33 nM 0.06% | 10000 nM 0.19%

N[C@@H]1c2cccnc2[C@H](OC(=O)N2CCC(n3c(=O)[nH]c4ncccc43)CC2)CC[C@H]1c1cccc(F)c1F [rimegepant]
inactive: 1 nM -0.34% | 8.33 nM 1.65% | 100 nM -0.46% | 833.33 nM -1.15% | 10000 nM 0.55%

CC[N+](C)(CC)CCOC(=O)C1c2ccccc2Oc2ccccc21 [methantheline]
inactive: 1 nM 7.35% | 8.33 nM 3.87% | 100 nM 1.9% | 833.33 nM -0.21% | 10000 nM 3.41%

CCNC(=O)/C=C/c1cccc(Br)c1 [cinromide]
inactive: 1 nM 0.47% | 8.33 nM 1.25% | 100 nM 0.09% | 833.33 nM 2.1% | 10000 nM 1.33%

NC1=N[C@@](c2cccc(-c3cncnc3)c2)(c2ccnc(C(F)F)c2)c2cccc(F)c21
inactive: 1 nM 0.77% | 8.33 nM -1.06% | 100 nM -1.46% | 833.33 nM -0.56% | 10000 nM -2.76%

Clc1cccc(Cl)c1CSc1nnc(-c2cnccn2)s1 [yoda-1]
inactive: 1 nM 1.9% | 8.33 nM 3.59% | 100 nM -0.57% | 833.33 nM 2.67% | 10000 nM 9.5%

NS(=O)(=O)c1cc(C2(O)NC(=O)c3ccccc32)ccc1Cl (stereo not given) [chlorthalidone]
inactive: 1 nM -0.87% | 8.33 nM -0.18% | 100 nM 4.69% | 833.33 nM -3.83% | 10000 nM -3.63%

CN1C2C=C(c3sccc3Br)CC1CC2 (stereo not given)
active: 1 nM 24.2%
inactive: 8.33 nM -2.54% | 100 nM -0.99% | 833.33 nM -2.31% | 10000 nM 3.11%

CCN1C(=O)CNc2ncc(-c3ccc(-c4nc[nH]n4)nc3C)nc21
inactive: 1 nM 2.11% | 8.33 nM 2.76% | 100 nM 2.06% | 833.33 nM 2.77% | 10000 nM -4.67%

Cc1ncc(C)n2nc([C@@H]3C[C@H]3c3nc4c5cccnc5ccn4c3C)nc12
inactive: 1 nM 0.4% | 8.33 nM 0.57% | 100 nM 0.67% | 833.33 nM -1.22% | 10000 nM 4.45%

COc1ccc(/C=C/C(=O)/C=C(O)/C=C/c2ccc(OC)c(OC)c2)cc1OC
active: 10000 nM 19.7%
inactive: 1 nM 1.2% | 8.33 nM -0.13% | 100 nM 3.36% | 833.33 nM 5.15%

C#C[C@]1(O)CC[C@H]2[C@@H]3CCc4cc(OC5CCCC5)ccc4[C@H]3CC[C@@]21C [quinestrol]
active: 10000 nM 15.7%
inactive: 1 nM -2.85% | 8.33 nM -1.33% | 100 nM -0.65% | 833.33 nM 0.63%

COCCCOc1cc(C[C@@H](C[C@H](N)[C@@H](O)C[C@H](C(=O)NCC(C)(C)C(N)=O)C(C)C)C(C)C)ccc1OC [aliskiren-hemifumarate]
inactive: 1 nM 0.8% | 8.33 nM -0.18% | 100 nM -1.58% | 833.33 nM -0.63% | 10000 nM -0.23%

CCN(CC)CCOc1ccc(/C(=C(\Cl)c2ccccc2)c2ccccc2)cc1 [clomifene]
inactive: 1 nM 0.1% | 8.33 nM 1.97% | 100 nM 2.27% | 833.33 nM 3.88%
active: 10000 nM 21.1%

CCCCC(=O)O[C@H]1CC[C@H]2[C@@H]3CCc4cc(O)ccc4[C@H]3CC[C@]12C
inactive: 1 nM -0.93% | 8.33 nM 0.74% | 100 nM -1.48% | 833.33 nM -1.92% | 10000 nM -0.83%

O=C(Nc1ccc(N2CCC(C(=O)N3CCOCC3)CC2)cc1)c1cnc(Oc2ccccc2)nc1
inactive: 1 nM 0.64% | 8.33 nM 1.26% | 100 nM 2.38% | 833.33 nM 1.19% | 10000 nM -0.78%

O=c1oc2cc(O)ccc2s1 [tioxolone]
inactive: 1 nM 1.22% | 8.33 nM -2.55% | 100 nM -0.43% | 833.33 nM -1.44% | 10000 nM -1.5%

CC(C)C[C@H](NC(=O)[C@H](Cc1ccccc1)NC(=O)c1cnccn1)B(O)O [bortezomib]
inactive: 1 nM 1.7% | 8.33 nM 11% | 10000 nM 12.7%
active: 100 nM 32.8% | 833.33 nM 27.1%

N=C(N)Nc1ccc(Cl)cc1 [4-chlorophenylguanidine]
inactive: 1 nM 0.9% | 8.33 nM 1.22% | 100 nM 0.63% | 833.33 nM -0.99% | 10000 nM 0.95%

C[C@H](Cc1ccc(OCC(=O)O)cc1)NC[C@H](O)c1cccc(Cl)c1
inactive: 1 nM -1% | 8.33 nM 0.79% | 100 nM 2.24% | 833.33 nM 0.59% | 10000 nM 0.72%

O=C1c2cccc(O)c2C(=O)c2c(O)cc(CO)cc21 [aloe-emodin]
inactive: 1 nM -3.13% | 8.33 nM -0.39% | 100 nM -0.52% | 833.33 nM -3% | 10000 nM -2.43%

c1ccc(C(NCCNC(c2ccccc2)c2ccccc2)c2ccccc2)cc1
inactive: 1 nM -3.48% | 8.33 nM -3.4% | 100 nM 3.81% | 833.33 nM 2.97% | 10000 nM -0.01%

COc1ccc(C2CNC(=O)C2)cc1OC1CCCC1 (stereo not given) [rolipram]
inactive: 1 nM 0.987% | 8.33 nM 0.267% | 100 nM -1.59% | 833.33 nM -0.223% | 10000 nM -5.08%

NCC(=O)N1C[C@H](NC(=O)c2ccccc2)C[C@H]1C(=O)O [danegaptide]
inactive: 1 nM -2% | 8.33 nM -0.68% | 100 nM 1.14% | 833.33 nM -0.88% | 10000 nM 3.55%

CN(C)CCCSc1ccccc1NC(=O)/C=C/c1ccccc1 [cinanserin]
inactive: 1 nM 1.46% | 8.33 nM 0.94% | 100 nM -0.47% | 833.33 nM -4.69% | 10000 nM -4.38%

CC(C)(C)c1cc(/C=C(\C#N)C(N)=S)cc(C(C)(C)C)c1O [tyrphostin-AG-879]
inactive: 1 nM -1.49% | 8.33 nM -0.31% | 100 nM -1.98% | 833.33 nM 5.42% | 10000 nM 8.93%

C[C@@H]1COCCN1c1cc(C2([S@](C)(=N)=O)CC2)nc(-c2ccnc3[nH]ccc23)n1
inactive: 1 nM -1.91% | 8.33 nM -1.92% | 100 nM 0.5% | 833.33 nM 1.27% | 10000 nM 1.76%

O=C(COc1ccc(Cl)cc1)N[C@H]1CC[C@H](NC(=O)COc2ccc(Cl)cc2)CC1
active: 10000 nM 15.7%
inactive: 1 nM -0.57% | 8.33 nM -0.23% | 100 nM 3.35% | 833.33 nM 6.09%

CC[C@@H](C)Nc1cc(C(=O)N[C@H]2C[C@H]3CC[C@@H](C2)N3c2ccc(C(=O)C3CC3)cn2)c(C)cc1C(N)=O
inactive: 1 nM 1.52% | 8.33 nM 1.25% | 100 nM -3.63% | 833.33 nM 2.73% | 10000 nM 1.28%

Cc1cc(OCCCS(C)(=O)=O)cc(C)c1-c1cccc(COc2ccc3c(c2)OC[C@H]3CC(=O)O)c1
inactive: 1 nM -1.83% | 8.33 nM 0.64% | 100 nM -0.31% | 833.33 nM 3.74% | 10000 nM 2.41%

O=C(O)c1ccccc1Nc1cccc(C(F)(F)F)c1 [flufenamic-acid]
inactive: 1 nM -1.93% | 8.33 nM 0.57% | 100 nM -0.92% | 833.33 nM 0.82% | 10000 nM 0.1%

O=c1oc(-c2ccc(C(F)(F)F)cc2)nn1Cc1cc(Cl)ccc1O
inactive: 1 nM -2.43% | 8.33 nM -1.09% | 100 nM 3.13% | 833.33 nM 3.7% | 10000 nM 13.8%

Cc1csc(-c2nnc(Nc3ccc(Oc4ncccc4-c4ccnc(N)n4)cc3)c3ccccc23)c1
inactive: 1 nM -1.03% | 8.33 nM -3.23% | 100 nM -5.41% | 833.33 nM -4.07% | 10000 nM -4.59%
